Laboratory results from paper PMC7862700, “An all-to-all approach to the identification of sequence-specific readers for epigenetic DNA modifications on cytosine”.

Key:
Assay in all cases: DAPPL (digital affinity profiling via proximity ligation, sequencing); 10 mM Tris-HCl pH 7.5, 50 mM NaCl, 1 mM DTT, 4% glycerol, room temperature, 30 min; GST-TFs on glutathione beads, 16-mer random dsDNA library, 0.1% formaldehyde crosslink after washing; high values mean tight binding
[1] = biological target: T1, FEV (Homo sapiens, UniProt Q99581 1-238); settings: protein: recombinant; tags: N-terminal GST; dsDNA, one strand shown
T1 sequence: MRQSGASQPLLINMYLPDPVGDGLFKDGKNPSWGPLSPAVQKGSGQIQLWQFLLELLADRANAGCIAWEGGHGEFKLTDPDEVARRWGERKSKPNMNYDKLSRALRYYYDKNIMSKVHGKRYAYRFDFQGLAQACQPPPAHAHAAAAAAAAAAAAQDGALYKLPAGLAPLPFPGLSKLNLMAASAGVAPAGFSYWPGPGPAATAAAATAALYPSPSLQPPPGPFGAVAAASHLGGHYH
Outline: (§1)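 Binding signal is each hexamer's read frequency for a factor divided by its frequency in the tag-only sample. The factors were GST-fused human transcription factors from yeast, captured on glutathione beads, DNA-barcoded and pooled with that sample. Pools were incubated with 200 nmole of a random double-stranded 16-mer DNA library in Tris/NaCl/DTT/glycerol buffer at room temperature for 30 min, then washed, crosslinked with 0.1% formaldehyde, proximity-ligated with BsaI/T4 ligase (1 h, 37 °C), PCR-amplified and sequenced on an Illumina NextSeq500.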

[2] = biological target: ETV5 (Homo sapiens, UniProt P41161 1-510); settings: protein: recombinant; tags: N-terminal GST; dsDNA, one strand shown
ETV5, sequence (P41161 whole entry): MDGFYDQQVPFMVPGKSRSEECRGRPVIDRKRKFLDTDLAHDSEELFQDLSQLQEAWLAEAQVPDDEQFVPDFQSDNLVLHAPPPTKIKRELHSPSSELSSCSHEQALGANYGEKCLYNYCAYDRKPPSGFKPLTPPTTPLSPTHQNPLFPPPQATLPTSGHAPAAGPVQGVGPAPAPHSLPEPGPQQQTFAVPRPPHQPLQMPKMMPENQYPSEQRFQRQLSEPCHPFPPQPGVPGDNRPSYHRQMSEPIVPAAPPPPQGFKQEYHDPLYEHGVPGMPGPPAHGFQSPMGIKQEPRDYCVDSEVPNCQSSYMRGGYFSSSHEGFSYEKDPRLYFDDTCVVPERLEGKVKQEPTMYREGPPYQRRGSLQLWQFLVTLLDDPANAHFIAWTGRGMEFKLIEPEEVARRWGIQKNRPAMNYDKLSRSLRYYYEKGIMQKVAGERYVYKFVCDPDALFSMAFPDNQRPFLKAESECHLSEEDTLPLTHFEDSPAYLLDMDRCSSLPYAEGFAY
Outline: as §1

[3] = biological target: HSF1 (Homo sapiens, UniProt Q00613 1-529); settings: protein: recombinant; tags: N-terminal GST; chain copies: 3; dsDNA, one strand shown
HSF1, sequence (Q00613 whole entry): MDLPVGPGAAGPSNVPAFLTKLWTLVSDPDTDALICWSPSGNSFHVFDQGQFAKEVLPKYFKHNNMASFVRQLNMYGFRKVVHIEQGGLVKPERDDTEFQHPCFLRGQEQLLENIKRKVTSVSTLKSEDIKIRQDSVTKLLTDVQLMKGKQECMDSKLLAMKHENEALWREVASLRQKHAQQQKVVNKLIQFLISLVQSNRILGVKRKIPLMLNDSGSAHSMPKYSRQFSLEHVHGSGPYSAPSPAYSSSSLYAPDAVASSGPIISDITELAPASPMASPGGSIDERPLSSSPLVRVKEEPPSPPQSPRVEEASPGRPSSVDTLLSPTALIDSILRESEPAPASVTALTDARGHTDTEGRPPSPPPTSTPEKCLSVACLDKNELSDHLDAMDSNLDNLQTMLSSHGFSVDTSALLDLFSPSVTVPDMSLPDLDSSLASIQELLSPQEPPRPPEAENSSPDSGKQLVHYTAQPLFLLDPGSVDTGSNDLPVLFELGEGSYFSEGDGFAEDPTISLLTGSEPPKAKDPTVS
Outline: as §1

[4] = biological target: T2, SPIC (Homo sapiens, UniProt Q8N5J4 1-248); settings: protein: recombinant; tags: N-terminal GST; dsDNA, one strand shown
T2 sequence: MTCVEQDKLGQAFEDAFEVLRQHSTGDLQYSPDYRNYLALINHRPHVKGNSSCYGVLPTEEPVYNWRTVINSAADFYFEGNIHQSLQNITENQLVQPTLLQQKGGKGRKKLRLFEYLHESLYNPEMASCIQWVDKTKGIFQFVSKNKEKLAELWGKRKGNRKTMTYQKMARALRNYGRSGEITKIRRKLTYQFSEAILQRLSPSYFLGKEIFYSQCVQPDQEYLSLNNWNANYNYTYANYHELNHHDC
Outline: as §1

[5] = biological target: ELF4 (Homo sapiens, UniProt Q99607 1-663); settings: protein: recombinant; tags: N-terminal GST; dsDNA, one strand shown
ELF4, sequence (Q99607 whole entry): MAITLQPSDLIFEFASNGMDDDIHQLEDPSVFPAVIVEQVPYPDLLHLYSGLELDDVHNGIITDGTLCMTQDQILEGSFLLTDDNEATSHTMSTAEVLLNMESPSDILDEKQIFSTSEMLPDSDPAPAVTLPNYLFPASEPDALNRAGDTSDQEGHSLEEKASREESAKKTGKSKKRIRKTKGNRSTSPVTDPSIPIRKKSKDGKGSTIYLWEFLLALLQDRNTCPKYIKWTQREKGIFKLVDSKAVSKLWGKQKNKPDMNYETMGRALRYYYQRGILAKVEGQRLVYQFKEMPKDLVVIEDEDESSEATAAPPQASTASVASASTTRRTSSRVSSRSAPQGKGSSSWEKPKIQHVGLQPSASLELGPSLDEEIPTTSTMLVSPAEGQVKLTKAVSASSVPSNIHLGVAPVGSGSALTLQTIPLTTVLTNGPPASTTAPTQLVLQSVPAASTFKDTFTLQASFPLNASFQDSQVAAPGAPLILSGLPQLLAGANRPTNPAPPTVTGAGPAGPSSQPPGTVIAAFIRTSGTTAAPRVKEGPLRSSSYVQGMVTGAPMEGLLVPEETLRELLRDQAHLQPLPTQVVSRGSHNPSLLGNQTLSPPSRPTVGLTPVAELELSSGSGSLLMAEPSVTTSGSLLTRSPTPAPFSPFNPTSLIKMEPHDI
Outline: as §1

[6] = biological target: T3, ELK4 (Homo sapiens, UniProt P28324-2 1-405); settings: protein: recombinant; tags: N-terminal GST; dsDNA, one strand shown
T3 sequence: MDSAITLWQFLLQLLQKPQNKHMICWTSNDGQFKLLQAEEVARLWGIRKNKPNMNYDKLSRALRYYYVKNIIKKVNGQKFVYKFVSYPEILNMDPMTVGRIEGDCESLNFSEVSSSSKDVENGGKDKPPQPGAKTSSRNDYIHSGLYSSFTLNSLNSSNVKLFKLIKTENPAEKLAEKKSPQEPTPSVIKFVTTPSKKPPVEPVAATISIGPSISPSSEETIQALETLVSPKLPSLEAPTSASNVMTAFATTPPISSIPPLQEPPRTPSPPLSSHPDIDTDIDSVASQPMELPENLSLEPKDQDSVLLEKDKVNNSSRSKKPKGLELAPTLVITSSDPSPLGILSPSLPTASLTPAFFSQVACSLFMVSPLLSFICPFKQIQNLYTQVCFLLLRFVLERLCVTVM
Outline: as §1

[7] = biological target: T4, ETV2 (Homo sapiens, UniProt O00321 1-342); settings: protein: recombinant; tags: N-terminal GST; dsDNA, one strand shown
T4 sequence: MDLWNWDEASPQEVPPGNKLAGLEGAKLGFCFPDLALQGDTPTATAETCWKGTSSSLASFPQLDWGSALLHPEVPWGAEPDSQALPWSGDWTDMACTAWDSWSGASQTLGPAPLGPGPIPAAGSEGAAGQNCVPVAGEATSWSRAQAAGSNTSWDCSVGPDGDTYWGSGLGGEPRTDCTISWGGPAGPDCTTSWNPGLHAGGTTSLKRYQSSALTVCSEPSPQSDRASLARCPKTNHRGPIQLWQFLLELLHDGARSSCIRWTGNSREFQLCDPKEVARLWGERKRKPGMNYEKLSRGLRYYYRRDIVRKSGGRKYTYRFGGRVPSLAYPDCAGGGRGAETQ
Outline: as §1

[8] = biological target: CRX (Homo sapiens, UniProt O43186 1-299); settings: protein: recombinant; tags: N-terminal GST; dsDNA, one strand shown
CRX, sequence (O43186 whole entry): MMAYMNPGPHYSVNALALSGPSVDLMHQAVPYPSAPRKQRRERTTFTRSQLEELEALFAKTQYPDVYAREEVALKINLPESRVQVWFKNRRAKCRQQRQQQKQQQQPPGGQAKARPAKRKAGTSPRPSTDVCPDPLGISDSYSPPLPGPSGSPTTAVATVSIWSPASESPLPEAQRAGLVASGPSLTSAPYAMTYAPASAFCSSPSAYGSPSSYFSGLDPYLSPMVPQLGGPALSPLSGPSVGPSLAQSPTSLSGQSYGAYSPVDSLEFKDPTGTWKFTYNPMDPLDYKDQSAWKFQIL
Outline: as §1

[9] = biological target: ETV1 (Homo sapiens, UniProt P50549 1-477); settings: protein: recombinant; tags: N-terminal GST; dsDNA, one strand shown
ETV1, sequence (P50549 whole entry): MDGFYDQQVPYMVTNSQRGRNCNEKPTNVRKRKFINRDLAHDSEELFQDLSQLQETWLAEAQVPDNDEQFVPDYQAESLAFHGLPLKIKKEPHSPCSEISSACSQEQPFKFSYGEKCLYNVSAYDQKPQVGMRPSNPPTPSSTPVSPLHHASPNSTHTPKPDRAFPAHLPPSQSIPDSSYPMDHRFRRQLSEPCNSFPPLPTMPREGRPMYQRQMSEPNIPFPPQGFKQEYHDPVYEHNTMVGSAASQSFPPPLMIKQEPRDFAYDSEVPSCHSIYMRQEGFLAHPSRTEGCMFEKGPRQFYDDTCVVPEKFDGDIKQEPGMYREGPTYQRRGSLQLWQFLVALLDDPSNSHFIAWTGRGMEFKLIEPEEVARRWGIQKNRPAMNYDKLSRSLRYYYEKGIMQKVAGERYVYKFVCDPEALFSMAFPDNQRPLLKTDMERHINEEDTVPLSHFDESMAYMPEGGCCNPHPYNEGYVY
Outline: as §1

[10] = biological target: T5, ERF (Homo sapiens, UniProt P50548 1-548); settings: protein: recombinant; tags: N-terminal GST; dsDNA, one strand shown
T5 sequence: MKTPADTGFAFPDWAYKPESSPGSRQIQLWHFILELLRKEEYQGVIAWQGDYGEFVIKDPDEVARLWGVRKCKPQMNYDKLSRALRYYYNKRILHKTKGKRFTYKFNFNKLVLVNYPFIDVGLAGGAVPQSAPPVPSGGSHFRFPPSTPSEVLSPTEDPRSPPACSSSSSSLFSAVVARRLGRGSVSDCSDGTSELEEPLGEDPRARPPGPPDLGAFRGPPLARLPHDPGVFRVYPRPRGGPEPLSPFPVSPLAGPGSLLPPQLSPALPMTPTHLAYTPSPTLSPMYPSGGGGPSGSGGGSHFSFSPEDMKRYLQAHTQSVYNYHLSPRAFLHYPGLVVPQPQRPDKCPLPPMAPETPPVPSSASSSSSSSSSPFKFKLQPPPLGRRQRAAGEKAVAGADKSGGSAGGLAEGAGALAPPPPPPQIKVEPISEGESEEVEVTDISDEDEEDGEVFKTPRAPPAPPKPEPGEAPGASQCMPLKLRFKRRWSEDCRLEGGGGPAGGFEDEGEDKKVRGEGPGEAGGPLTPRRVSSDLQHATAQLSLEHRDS
Outline: as §1

[11] = biological target: T6, ETV3L (Homo sapiens, UniProt Q6ZN32 1-361); settings: protein: recombinant; tags: N-terminal GST; dsDNA, one strand shown
T6 sequence: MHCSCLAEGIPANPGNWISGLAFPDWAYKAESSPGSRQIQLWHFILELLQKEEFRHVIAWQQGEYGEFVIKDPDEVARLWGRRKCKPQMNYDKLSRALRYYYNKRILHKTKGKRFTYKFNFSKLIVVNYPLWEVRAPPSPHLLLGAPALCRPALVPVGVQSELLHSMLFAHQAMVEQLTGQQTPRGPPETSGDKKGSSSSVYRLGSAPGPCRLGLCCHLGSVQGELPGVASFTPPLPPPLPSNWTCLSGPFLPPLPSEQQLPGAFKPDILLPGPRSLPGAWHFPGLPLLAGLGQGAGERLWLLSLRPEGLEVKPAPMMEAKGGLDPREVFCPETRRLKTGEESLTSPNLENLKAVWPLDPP
Outline: as §1

[12] = biological target: T7, ETS2 (Homo sapiens, UniProt P15036 1-469); settings: protein: recombinant; tags: N-terminal GST; dsDNA, one strand shown
T7 sequence: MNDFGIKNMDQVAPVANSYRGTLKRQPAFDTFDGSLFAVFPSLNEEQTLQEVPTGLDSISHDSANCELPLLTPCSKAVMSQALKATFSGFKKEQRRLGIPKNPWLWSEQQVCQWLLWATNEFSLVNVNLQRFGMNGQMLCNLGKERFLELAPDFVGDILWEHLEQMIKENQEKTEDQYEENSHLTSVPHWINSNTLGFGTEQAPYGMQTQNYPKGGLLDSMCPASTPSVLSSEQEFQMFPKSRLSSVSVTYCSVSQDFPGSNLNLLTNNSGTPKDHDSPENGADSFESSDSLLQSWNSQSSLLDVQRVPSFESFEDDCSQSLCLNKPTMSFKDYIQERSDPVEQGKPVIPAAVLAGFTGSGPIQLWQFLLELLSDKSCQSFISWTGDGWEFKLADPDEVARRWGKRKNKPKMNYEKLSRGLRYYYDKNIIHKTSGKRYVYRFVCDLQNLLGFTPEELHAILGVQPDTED
Outline: as §1

[13] = biological target: T8, SPDEF (Homo sapiens, UniProt O95238 1-335); settings: protein: recombinant; tags: N-terminal GST; dsDNA, one strand shown
T8 sequence: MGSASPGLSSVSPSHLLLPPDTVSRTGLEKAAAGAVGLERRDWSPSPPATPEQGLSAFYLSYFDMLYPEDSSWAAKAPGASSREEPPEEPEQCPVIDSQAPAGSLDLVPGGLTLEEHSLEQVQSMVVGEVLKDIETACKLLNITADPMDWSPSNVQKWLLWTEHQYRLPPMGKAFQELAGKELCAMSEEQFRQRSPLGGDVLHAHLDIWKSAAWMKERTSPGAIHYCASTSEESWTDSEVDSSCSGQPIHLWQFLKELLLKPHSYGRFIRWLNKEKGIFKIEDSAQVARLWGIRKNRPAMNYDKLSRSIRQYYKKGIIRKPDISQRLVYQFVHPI
Outline: as §1

[14] = biological target: T9, ETV7 (Homo sapiens, UniProt Q9Y603 1-341); settings: protein: recombinant; tags: N-terminal GST; dsDNA, one strand shown
T9 sequence: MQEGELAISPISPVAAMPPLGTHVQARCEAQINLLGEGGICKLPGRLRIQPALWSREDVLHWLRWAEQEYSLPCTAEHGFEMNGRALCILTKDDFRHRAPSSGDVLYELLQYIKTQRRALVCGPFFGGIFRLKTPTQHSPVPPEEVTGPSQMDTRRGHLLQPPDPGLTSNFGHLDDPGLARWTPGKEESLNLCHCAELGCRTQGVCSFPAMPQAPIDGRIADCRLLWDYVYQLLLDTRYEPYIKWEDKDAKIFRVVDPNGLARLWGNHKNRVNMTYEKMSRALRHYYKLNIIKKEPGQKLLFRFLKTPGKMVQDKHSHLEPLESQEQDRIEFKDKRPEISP
Outline: as §1

[15] = biological target: T10, ELF5 (Homo sapiens, UniProt Q9UKW6-2 1-255); settings: protein: recombinant; tags: N-terminal GST; dsDNA, one strand shown
T10 sequence: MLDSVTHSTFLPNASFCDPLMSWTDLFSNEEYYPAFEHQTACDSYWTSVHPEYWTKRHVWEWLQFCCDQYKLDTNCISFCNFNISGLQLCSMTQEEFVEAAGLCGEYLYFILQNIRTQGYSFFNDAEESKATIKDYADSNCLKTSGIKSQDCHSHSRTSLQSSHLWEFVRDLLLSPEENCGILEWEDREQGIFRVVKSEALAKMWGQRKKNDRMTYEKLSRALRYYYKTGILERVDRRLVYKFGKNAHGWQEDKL
Outline: as §1

[16] = biological target: T11, ETV3 (Homo sapiens, UniProt P41162-2 1-143); settings: protein: recombinant; tags: N-terminal GST; dsDNA, one strand shown
T11 sequence: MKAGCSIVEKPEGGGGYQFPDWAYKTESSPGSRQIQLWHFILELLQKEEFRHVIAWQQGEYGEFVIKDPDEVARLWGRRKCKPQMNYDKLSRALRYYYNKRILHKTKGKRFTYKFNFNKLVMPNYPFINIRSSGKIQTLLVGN
Outline: as §1

[17] = biological target: ETV6 (Homo sapiens, UniProt P41212 1-452); settings: protein: recombinant; tags: N-terminal GST; dsDNA, one strand shown
ETV6, sequence (P41212 whole entry): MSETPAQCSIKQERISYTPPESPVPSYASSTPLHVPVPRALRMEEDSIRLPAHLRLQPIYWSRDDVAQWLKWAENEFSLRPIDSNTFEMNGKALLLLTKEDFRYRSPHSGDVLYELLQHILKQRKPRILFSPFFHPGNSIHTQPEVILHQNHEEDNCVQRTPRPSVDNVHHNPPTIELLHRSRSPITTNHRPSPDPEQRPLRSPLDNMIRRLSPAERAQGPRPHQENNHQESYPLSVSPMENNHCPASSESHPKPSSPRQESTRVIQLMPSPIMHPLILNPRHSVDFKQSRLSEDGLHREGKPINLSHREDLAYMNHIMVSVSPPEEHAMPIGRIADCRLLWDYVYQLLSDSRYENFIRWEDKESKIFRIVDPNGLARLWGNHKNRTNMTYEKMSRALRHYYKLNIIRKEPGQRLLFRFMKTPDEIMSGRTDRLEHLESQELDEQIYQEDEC
Outline: as §1

Sequence | binding signal [1] | binding signal [2] | binding signal [3] | binding signal [4] | binding signal [5] | binding signal [6] | binding signal [7] | binding signal [8] | binding signal [9] | binding signal [10] | binding signal [11] | binding signal [12] | binding signal [13] | binding signal [14] | binding signal [15] | binding signal [16] | binding signal [17]
AAGCAC | 1.23 fold enrichment (6-mer frequency, TF over GST control) | 1.12 fold enrichment (6-mer frequency, TF over GST control) | 1.04 fold enrichment (6-mer frequency, TF over GST control) | 1.09 fold enrichment (6-mer frequency, TF over GST control) | 1.2 fold enrichment (6-mer frequency, TF over GST control) | 1.12 fold enrichment (6-mer frequency, TF over GST control) | 1.22 fold enrichment (6-mer frequency, TF over GST control) | 1.09 fold enrichment (6-mer frequency, TF over GST control) | 1.14 fold enrichment (6-mer frequency, TF over GST control) | 1.19 fold enrichment (6-mer frequency, TF over GST control) | 1.2 fold enrichment (6-mer frequency, TF over GST control) | 1.17 fold enrichment (6-mer frequency, TF over GST control) | 1.29 fold enrichment (6-mer frequency, TF over GST control) | 1.3 fold enrichment (6-mer frequency, TF over GST control) | 1.28 fold enrichment (6-mer frequency, TF over GST control) | 1.19 fold enrichment (6-mer frequency, TF over GST control) | 1.28 fold enrichment (6-mer frequency, TF over GST control)
CGATAG | 1.15 fold enrichment (6-mer frequency, TF over GST control) | 1.18 fold enrichment (6-mer frequency, TF over GST control) | 1.14 fold enrichment (6-mer frequency, TF over GST control) | 1.18 fold enrichment (6-mer frequency, TF over GST control) | 1.12 fold enrichment (6-mer frequency, TF over GST control) | 1.16 fold enrichment (6-mer frequency, TF over GST control) | 1.16 fold enrichment (6-mer frequency, TF over GST control) |  | 1.16 fold enrichment (6-mer frequency, TF over GST control) | 1.17 fold enrichment (6-mer frequency, TF over GST control) | 1.07 fold enrichment (6-mer frequency, TF over GST control) | 1.07 fold enrichment (6-mer frequency, TF over GST control) | 1.03 fold enrichment (6-mer frequency, TF over GST control) | 1.15 fold enrichment (6-mer frequency, TF over GST control) | 1.02 fold enrichment (6-mer frequency, TF over GST control) | 1.17 fold enrichment (6-mer frequency, TF over GST control) | 1.11 fold enrichment (6-mer frequency, TF over GST control)
